Measurements as given in the supplement of paper PMC11732987, “Enantioselective OTUD7B fragment discovery through chemoproteomics screening and high-throughput optimisation” (Communications Chemistry, 2025).

What was measured:
Assay in all cases: log2 ratio of Biotin-Ahx-Ub-VS probe labelling (fragment/DMSO); higher = less target engagement (more negative = stronger competition), active = hit call of the paper (q ≤ 0.05, log2 ratio ≤ -1)
Details in all cases: compound concentration: 200 uM; treatment time: 3 h
[1] = target: T1, USP42 (UniProt Q9H9J4)
T1 sequence (whole entry): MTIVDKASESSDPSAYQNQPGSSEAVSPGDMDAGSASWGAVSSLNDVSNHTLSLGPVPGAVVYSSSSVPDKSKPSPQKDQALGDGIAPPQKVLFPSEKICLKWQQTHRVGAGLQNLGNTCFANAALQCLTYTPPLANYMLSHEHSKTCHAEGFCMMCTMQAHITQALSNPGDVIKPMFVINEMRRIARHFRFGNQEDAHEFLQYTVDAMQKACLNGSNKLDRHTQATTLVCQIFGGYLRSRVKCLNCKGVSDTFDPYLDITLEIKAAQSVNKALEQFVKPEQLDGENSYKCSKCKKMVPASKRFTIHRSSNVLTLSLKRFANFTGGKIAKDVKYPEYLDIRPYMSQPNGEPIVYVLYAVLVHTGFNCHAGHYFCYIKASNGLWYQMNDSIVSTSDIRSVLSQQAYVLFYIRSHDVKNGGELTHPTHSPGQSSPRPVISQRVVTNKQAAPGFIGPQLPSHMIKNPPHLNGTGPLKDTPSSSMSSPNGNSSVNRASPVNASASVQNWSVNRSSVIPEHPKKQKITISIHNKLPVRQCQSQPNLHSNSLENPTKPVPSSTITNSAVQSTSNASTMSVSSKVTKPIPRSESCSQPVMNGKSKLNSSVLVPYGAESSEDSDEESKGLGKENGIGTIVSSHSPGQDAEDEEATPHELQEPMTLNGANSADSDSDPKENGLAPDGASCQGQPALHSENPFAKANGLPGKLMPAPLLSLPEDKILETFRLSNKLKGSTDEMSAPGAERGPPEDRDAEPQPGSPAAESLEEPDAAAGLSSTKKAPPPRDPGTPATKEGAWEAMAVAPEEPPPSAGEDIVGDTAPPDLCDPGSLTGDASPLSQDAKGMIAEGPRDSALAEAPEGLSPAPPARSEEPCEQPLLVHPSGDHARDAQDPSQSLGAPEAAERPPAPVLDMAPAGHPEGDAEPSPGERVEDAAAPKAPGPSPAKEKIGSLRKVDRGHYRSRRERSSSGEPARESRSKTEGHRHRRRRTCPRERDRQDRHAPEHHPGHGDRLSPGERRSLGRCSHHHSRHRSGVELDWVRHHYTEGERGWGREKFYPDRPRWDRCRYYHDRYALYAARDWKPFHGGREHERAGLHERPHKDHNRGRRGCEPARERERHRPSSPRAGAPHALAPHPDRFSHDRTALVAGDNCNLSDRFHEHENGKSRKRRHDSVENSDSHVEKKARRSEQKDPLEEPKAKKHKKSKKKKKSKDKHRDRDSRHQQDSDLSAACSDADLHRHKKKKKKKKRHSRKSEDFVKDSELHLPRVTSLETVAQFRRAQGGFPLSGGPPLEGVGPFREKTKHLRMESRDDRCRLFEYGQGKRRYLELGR
Summary of the method: (§1)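 Fragment (200 µM) or vehicle was incubated for 3 h with triplicate HEK293T lysate samples of 495 µg, which were then treated with Biotin-Ahx-Ub-VS at 0.5 µM final for 1 h. Labelled DUBs were enriched on NeutrAvidin, digested with LysC and trypsin, and analysed by diaPASEF LC-MS/MS. Values are average log2 fragment/vehicle ratios from an unpaired t-test on global-median-normalised Spectronaut label-free quantities, using proteins with ≥2 unique peptides.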

[2] = target: USP46 (UniProt P62068)
USP46, sequence (P62068 whole entry): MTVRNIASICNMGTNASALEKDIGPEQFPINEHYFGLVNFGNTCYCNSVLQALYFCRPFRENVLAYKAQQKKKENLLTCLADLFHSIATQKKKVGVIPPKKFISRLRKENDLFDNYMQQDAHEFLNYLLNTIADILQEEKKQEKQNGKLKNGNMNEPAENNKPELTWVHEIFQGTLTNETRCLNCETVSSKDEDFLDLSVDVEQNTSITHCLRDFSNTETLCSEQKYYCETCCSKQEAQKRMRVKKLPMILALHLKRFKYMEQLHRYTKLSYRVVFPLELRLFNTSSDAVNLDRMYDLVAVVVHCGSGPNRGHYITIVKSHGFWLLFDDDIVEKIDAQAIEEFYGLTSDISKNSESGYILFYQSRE
Summary of the method: as §1

[3] = target: T2, USP47 (UniProt Q96K76)
T2 sequence (whole entry): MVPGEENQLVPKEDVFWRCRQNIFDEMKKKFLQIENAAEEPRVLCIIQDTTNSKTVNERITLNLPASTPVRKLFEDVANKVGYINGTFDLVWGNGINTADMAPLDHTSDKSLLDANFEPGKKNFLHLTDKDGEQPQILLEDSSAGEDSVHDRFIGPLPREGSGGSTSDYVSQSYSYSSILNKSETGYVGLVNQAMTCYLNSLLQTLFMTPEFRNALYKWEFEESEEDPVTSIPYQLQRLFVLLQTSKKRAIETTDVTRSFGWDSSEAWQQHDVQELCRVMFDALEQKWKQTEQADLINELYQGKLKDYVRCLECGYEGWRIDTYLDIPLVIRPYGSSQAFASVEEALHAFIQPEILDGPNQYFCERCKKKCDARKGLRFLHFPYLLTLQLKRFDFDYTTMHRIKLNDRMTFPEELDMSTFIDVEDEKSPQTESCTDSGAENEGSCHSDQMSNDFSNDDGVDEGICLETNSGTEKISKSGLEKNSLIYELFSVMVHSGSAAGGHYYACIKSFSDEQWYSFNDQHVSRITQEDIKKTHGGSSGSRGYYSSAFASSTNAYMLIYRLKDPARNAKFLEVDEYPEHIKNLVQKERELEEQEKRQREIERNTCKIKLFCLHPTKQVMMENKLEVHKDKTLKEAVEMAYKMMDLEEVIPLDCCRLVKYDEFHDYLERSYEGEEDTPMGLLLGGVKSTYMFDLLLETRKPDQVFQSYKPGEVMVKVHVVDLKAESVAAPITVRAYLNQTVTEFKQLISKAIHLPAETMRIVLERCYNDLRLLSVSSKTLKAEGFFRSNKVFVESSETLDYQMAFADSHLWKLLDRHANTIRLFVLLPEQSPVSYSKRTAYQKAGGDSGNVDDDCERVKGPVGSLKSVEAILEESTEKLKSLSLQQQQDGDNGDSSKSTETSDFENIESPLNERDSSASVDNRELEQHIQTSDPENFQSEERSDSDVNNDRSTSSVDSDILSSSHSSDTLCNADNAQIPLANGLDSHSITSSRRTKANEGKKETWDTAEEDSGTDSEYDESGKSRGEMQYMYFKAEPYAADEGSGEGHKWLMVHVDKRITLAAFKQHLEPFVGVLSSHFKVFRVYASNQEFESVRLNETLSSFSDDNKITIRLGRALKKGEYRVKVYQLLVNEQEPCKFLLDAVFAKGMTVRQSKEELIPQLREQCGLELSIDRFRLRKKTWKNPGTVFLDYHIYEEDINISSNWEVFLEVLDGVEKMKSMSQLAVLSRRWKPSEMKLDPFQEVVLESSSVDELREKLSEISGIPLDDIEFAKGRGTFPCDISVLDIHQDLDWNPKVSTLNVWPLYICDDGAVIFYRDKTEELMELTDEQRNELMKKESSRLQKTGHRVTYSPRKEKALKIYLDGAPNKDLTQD
Summary of the method: as §1

[4] = target: T3, USP48 (UniProt Q86UV5)
T3 sequence (whole entry): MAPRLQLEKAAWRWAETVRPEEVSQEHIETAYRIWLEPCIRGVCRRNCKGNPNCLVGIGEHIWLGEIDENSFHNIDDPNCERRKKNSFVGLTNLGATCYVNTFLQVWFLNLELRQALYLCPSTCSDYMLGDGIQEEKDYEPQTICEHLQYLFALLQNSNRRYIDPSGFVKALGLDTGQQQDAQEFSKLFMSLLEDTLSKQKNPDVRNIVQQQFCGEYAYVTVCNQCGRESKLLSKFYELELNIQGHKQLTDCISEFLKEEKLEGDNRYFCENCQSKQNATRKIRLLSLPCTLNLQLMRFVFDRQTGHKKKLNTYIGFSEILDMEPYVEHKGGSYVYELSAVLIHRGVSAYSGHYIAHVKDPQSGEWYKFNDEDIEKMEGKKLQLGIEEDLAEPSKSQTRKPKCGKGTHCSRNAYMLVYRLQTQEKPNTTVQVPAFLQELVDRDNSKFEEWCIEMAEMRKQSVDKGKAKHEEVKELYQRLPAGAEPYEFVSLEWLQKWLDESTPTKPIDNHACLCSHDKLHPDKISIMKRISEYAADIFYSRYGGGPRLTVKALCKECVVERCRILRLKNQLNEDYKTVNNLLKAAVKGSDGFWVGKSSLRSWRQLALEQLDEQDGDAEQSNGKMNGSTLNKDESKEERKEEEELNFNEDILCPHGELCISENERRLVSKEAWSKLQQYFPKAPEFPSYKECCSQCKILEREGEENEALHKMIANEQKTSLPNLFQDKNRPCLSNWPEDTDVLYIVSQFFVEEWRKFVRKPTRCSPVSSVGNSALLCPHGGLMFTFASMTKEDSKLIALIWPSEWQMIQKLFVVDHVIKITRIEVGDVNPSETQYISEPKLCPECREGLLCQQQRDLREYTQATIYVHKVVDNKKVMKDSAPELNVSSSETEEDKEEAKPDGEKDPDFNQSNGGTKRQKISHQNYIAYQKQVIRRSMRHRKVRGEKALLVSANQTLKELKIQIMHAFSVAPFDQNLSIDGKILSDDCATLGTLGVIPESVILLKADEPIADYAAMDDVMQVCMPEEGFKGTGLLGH
Summary of the method: as §1

[5] = target: T4, USP5 (UniProt P45974)
T4 sequence (whole entry): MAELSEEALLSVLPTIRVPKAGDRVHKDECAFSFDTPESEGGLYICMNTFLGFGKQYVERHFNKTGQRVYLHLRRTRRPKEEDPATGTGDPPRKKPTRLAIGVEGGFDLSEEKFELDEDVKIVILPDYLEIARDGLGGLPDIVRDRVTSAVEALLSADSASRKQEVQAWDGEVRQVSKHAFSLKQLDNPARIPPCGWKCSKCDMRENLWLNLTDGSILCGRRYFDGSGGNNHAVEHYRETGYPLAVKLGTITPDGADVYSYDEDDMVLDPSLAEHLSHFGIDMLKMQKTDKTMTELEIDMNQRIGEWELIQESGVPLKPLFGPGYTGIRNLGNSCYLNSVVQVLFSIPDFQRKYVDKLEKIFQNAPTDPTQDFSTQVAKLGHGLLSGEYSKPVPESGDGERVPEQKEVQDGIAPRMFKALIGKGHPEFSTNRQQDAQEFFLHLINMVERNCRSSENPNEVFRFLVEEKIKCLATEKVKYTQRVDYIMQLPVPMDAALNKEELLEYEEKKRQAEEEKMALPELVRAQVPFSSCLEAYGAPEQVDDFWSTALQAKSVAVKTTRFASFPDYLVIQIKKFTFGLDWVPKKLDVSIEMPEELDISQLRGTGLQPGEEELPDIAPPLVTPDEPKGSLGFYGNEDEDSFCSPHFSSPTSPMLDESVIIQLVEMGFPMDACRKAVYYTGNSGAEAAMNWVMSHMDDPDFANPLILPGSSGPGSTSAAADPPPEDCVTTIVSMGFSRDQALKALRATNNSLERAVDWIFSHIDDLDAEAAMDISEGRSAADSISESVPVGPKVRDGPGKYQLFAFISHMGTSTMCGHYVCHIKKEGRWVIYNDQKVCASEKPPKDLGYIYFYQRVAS
Summary of the method: as §1

[6] = target: USP54 (UniProt Q70EL1)
USP54, sequence (Q70EL1 whole entry): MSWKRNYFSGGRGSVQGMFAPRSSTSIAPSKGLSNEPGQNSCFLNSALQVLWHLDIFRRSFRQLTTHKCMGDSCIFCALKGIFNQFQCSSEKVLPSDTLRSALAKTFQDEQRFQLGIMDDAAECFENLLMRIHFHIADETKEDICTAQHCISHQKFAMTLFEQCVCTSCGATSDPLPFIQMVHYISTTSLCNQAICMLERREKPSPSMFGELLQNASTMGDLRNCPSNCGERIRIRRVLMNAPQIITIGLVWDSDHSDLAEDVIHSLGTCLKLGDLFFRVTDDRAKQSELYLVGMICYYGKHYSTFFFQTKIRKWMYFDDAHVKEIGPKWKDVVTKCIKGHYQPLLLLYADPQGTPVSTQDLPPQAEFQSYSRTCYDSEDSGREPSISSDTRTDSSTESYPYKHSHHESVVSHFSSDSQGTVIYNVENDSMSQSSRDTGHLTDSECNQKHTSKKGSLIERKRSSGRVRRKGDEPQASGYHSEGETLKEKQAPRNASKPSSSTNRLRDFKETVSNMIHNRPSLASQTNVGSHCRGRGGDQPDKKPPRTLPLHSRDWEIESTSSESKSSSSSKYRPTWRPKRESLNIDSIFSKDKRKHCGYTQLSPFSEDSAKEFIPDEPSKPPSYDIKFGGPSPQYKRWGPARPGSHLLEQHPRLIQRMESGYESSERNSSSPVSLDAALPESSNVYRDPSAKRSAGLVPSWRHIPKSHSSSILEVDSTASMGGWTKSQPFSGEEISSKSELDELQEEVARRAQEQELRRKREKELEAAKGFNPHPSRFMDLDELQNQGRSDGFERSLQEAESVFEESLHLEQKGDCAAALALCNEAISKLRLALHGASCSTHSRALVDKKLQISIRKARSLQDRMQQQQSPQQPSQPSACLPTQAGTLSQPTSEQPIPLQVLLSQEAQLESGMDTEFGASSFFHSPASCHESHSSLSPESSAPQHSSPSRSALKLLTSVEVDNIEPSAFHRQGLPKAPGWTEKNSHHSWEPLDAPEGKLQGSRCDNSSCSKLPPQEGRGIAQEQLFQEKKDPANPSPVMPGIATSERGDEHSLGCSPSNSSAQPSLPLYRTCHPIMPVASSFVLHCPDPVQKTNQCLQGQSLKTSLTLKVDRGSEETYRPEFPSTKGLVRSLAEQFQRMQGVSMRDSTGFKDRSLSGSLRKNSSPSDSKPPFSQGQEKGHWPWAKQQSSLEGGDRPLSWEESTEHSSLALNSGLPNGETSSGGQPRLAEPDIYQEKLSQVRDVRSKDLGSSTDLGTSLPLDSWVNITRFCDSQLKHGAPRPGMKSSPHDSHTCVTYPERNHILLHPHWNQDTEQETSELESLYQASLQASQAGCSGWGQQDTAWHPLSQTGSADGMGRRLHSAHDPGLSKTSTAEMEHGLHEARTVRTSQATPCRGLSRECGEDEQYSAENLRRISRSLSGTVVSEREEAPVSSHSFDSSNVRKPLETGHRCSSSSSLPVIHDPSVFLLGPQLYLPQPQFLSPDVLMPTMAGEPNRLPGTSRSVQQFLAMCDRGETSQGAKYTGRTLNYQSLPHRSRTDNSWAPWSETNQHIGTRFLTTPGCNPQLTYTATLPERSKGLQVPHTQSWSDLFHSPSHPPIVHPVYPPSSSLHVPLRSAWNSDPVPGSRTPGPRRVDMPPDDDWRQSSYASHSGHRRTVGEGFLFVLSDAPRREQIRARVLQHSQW
Summary of the method: as §1

[7] = target: USP7 (UniProt Q93009)
Summary of the method: as §1

[8] = target: T5, USP8 (UniProt P40818)
T5 sequence (whole entry): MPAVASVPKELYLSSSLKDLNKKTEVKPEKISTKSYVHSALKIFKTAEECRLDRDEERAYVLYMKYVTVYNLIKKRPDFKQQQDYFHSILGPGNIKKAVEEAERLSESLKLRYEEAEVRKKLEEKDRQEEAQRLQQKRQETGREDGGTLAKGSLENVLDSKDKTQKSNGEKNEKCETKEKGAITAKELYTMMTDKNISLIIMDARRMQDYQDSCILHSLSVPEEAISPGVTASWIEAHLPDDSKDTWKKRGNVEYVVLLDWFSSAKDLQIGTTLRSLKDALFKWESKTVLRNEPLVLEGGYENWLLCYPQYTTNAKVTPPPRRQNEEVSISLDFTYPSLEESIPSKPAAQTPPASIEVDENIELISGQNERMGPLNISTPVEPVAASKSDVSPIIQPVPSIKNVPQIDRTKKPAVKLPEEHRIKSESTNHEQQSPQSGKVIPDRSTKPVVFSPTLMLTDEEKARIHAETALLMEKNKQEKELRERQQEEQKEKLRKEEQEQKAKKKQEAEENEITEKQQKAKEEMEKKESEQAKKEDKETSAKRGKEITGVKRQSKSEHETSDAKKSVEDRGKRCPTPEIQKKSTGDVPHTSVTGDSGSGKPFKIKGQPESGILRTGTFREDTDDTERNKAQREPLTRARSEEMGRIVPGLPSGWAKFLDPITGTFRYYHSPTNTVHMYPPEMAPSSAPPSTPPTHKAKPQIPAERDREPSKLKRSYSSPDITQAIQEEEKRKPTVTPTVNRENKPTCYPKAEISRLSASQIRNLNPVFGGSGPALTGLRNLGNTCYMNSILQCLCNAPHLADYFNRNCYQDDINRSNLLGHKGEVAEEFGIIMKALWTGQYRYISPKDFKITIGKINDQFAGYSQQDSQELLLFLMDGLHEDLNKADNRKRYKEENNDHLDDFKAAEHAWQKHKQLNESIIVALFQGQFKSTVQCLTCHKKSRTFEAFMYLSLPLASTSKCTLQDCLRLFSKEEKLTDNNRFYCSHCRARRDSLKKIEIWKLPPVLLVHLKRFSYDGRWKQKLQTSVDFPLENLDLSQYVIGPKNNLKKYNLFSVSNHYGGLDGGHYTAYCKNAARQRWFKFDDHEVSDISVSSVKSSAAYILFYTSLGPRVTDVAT
Summary of the method: as §1

[9] = target: USP9X (UniProt Q93008)
USP9X, sequence (Q93008 whole entry): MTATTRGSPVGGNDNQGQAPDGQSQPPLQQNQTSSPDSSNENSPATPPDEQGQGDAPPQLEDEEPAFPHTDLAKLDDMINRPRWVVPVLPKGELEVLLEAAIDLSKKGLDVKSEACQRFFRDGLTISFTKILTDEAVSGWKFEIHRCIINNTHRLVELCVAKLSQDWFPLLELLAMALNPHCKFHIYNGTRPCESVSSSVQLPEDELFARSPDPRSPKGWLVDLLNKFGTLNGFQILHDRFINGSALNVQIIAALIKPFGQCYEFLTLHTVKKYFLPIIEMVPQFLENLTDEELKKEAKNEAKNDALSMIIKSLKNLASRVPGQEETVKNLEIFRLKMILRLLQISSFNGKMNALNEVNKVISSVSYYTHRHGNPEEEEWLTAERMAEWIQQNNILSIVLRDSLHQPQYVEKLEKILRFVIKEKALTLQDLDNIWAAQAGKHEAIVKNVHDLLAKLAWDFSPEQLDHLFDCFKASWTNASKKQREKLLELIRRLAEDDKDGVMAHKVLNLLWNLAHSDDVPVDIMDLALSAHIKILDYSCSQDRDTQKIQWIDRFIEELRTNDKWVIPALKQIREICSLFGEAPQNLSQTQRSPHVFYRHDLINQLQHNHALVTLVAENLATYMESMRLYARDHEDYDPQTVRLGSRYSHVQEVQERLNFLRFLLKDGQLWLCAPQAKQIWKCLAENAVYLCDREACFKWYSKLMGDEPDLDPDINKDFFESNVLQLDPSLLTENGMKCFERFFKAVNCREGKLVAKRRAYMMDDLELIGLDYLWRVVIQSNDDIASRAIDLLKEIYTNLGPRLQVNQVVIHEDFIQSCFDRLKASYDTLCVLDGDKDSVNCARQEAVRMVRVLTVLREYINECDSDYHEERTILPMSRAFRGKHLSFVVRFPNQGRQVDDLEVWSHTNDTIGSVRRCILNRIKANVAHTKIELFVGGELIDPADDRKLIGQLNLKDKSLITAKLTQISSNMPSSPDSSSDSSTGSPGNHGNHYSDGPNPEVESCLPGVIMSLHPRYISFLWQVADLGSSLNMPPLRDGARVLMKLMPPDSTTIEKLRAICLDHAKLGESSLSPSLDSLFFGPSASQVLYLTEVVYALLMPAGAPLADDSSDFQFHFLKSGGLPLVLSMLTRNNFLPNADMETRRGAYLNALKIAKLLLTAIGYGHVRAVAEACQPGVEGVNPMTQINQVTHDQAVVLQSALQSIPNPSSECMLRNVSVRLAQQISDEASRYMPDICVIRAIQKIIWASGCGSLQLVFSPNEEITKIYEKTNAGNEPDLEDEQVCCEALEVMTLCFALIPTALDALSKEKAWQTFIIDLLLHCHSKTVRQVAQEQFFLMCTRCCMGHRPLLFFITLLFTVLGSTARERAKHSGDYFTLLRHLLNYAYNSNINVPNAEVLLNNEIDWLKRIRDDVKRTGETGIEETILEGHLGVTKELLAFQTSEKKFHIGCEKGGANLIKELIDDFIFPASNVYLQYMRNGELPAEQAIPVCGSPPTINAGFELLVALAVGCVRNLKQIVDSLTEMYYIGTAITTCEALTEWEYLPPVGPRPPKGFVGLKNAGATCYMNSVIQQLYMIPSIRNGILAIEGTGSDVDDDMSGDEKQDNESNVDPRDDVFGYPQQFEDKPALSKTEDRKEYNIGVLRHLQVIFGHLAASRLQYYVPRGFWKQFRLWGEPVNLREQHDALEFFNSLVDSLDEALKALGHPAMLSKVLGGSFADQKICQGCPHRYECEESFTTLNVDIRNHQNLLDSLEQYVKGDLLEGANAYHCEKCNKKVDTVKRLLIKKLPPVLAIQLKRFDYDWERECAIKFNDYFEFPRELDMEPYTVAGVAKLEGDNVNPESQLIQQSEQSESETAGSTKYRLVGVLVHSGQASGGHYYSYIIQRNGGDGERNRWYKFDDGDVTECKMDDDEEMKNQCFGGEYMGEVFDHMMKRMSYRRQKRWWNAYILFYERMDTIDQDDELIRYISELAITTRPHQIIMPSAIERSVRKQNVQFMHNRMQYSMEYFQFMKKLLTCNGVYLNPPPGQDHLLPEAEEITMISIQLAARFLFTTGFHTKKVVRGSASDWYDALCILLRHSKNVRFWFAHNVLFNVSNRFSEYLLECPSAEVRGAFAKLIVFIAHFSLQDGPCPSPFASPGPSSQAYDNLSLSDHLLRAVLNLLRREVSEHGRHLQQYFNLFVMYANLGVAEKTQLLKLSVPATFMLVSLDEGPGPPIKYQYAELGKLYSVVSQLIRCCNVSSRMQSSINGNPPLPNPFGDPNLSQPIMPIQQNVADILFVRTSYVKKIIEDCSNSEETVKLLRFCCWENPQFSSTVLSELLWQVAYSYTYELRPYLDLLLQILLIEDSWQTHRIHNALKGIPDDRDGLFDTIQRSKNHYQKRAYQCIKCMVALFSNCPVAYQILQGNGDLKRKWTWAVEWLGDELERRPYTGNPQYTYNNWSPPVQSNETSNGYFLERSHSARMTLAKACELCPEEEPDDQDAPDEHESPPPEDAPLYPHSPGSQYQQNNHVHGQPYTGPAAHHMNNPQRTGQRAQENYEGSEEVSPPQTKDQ
Summary of the method: as §1

[10] = target: UniProt O00487
UniProt O00487, sequence (O00487 whole entry): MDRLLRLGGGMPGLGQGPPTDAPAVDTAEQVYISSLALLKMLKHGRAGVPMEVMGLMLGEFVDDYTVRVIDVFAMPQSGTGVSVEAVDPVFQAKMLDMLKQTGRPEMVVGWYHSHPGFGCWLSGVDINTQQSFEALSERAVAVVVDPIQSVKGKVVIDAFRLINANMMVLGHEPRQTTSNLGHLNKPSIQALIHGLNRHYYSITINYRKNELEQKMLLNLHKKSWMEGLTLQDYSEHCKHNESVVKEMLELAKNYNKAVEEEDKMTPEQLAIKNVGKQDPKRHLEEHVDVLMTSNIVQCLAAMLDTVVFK
Summary of the method: as §1

Measured: log2 ratio of Biotin-Ahx-Ub-VS probe labelling

Cc1ccc(N(CCC#N)C(=O)CCl)cc1C
active: [4] -1.01 | [7] -1.27
inactive: [1] -0.126 | [2] -0.12 | [3] -0.28 | [5] 0.408 | [6] -0.137 | [8] -0.394 | [9] -0.324 | [10] -0.246
